The target in the first test is KIF25. Put plainly: pooled miR-30 sensor sort-seq; sequence = guide strand. As to conditions: shRNA.
Sequence ACAAACATTGTACCCATCCAAG had a sensor-assay potency score (higher = more potent) of -1.74.

ATTATTGTAAACTTCCACTATG: the sensor-assay potency score (higher = more potent) was -0.786.

As to TAACTTCGCATCGCCTCCGAGG, the sensor-assay potency score (higher = more potent) is -1.63.

For TTATTGTAAACTTCCACTATGG, the sensor-assay potency score (higher = more potent) is -0.569.

TAGAGTCACCGTAATTATCAGG showed a sensor-assay potency score (higher = more potent) of -1.12.

Sequence TTGTAAACTTCCACTATGGAGA had a sensor-assay potency score (higher = more potent) of -0.609.

Sequence ATAACACAAACATTGTACCCAT came in with a sensor-assay potency score (higher = more potent) of 0.237.

AACCTCTGTCCGTCCATCCTTG displayed a sensor-assay potency score (higher = more potent) of -0.841.

TAACACAAACATTGTACCCATC had a sensor-assay potency score (higher = more potent) of -0.837.

On to TAATTCCTAAGTCACTCTGTGG, for which the sensor-assay potency score (higher = more potent) is -1.49.

The next test deals with KIF26A. The description is as above. Conditions: shRNA.
Take TCATCGATCTCGTACACCTTGA: the sensor-assay potency score (higher = more potent) is -0.779.

For TCGAAGGCAAACATCTTGGGAA, the sensor-assay potency score (higher = more potent) was 0.12.

Regarding ATCTCGTACACCTTGATCTCGA, the sensor-assay potency score (higher = more potent) is -0.604.

As to TTCTTGGGGGACTTGAGGCTGC, the sensor-assay potency score (higher = more potent) is -0.669.

On to TACACCTTGATCTCGAACGGCT, for which the sensor-assay potency score (higher = more potent) is -0.449.

TACTGGTAGACGTGCAGCGTGA registered a sensor-assay potency score (higher = more potent) of -1.25.

Sequence TCGCTTGAGCTCCACCAGCTTC came in with a sensor-assay potency score (higher = more potent) of -1.81.

TGTGCTGCTTCTACCTTGCTGG displayed a sensor-assay potency score (higher = more potent) of -0.279.

TTGAGCTCCACCAGCTTCGTGT had a sensor-assay potency score (higher = more potent) of -0.457.

TAGCTTGTCGAGAAGCAGGGCA returned a sensor-assay potency score (higher = more potent) of -0.503.

TTGTCCTTGGTCTTGGAGGCGG yielded a sensor-assay potency score (higher = more potent) of -1.26.

In turn, TCAAACTCATCATTGATGCTGC returned a sensor-assay potency score (higher = more potent) of 0.23.

Another test concerns the target KIF2C. The description is as above. Conditions: shRNA.
In turn, TTCTGTTTCCATTTGAATCAAC yielded a sensor-assay potency score (higher = more potent) of -0.604.

TAACACAGACACATATTCTGTG returned a sensor-assay potency score (higher = more potent) of 0.393.

Regarding TTTCTTGGCCAATTCTTGCTTA, the sensor-assay potency score (higher = more potent) was 0.0812.

For the sequence TTGCTCTTCCATCTCCTCGCTG, the sensor-assay potency score (higher = more potent) was -0.535.

Take TTTGTCTGCTAGCCTGCTCTTC: the sensor-assay potency score (higher = more potent) is -1.15.

TTGGAGTTGACGGATCTCCGTT came in with a sensor-assay potency score (higher = more potent) of -0.171.

The sequence TTCAAAGATTGTCTGTACCAGT yielded a sensor-assay potency score (higher = more potent) of -0.672.

Consider TGAACCTGTAGACAACTTCATT, for which the sensor-assay potency score (higher = more potent) was -1.25.

For TTGCTGTATGATCTCCTTGAGC, the sensor-assay potency score (higher = more potent) was -1.21.

TATGTGTCTTGCCACTTCCTGT displayed a sensor-assay potency score (higher = more potent) of -0.789.

TTCTCCAAGTTCACAGTCCTTA yielded a sensor-assay potency score (higher = more potent) of -0.384.

The next test addresses KIR2DL5B. The description is as above. As to conditions: shRNA.
Sequence TACATGGGAGCTAGCAACCCGG had a sensor-assay potency score (higher = more potent) of -1.49.

In the case of TTGATCATCAGAGTCCTCCCTG, the sensor-assay potency score (higher = more potent) worked out at 0.731.

AACTACTTGAAGAGTTTCCTGT registered a sensor-assay potency score (higher = more potent) of 0.126.

For TACATGTCAAATGAGCTCCTGG, the sensor-assay potency score (higher = more potent) is -0.149.

In the case of TTTGTCTGTGTGAAAACGCAGT, the sensor-assay potency score (higher = more potent) is -0.271.

TTCTTTTTGTTGGAGCAGCAGC returned a sensor-assay potency score (higher = more potent) of -0.965.

In turn, TTTTGTTGTAGAGCTCAGGGAC registered a sensor-assay potency score (higher = more potent) of 0.231.

The record behind these values is the OligoGym collection.
Also: reference of the scale not given here.
